Experimental data from PubChem BioAssay AID492952 (Southern Research Specialized Biocontainment Screening …, 2010).
Screen size: about 2,300 compounds; about 1,500 (65%) were called active. The set was probably picked from earlier hits. The list shows a part of the results. Results with a measured potency or affinity are listed apart. Values without a mark were called inactive. The rule behind the calls is not given here.

experiment: replicating M. tuberculosis growth inhibition, dose response, non-replicating M. tuberculosis project, H37Rv (AID 492952); conditions: series mostly up to 50 µM; inhibition: at the top concentration;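 note: Mycobacterium tuberculosis grown in culture; growth inhibition read after a week of incubation; 0% = bacteria alone untreated and 100% = bacteria with high antibiotic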

SMILES | inhibition [%]
O=C(NCc1ccco1)c1nc2ccccc2s1 | 2.82
CCCCCCOc1ccc(C(=O)O)cc1C#N | -1.62
CC(C)(C)CC(=O)NC(=S)NCc1ccco1 | -5.48
COc1ccc(S(=O)(=O)N(C(C)=O)c2ccc(OC(C)=O)c3ccccc23)cc1[N+](=O)[O-] | 16.4
Cc1nc2scc(-c3ccccc3)c2c(=O)o1 | 5.68
CCOC(=O)c1ccc(NC(=O)NS(=O)(=O)c2ccc(C)cc2)cc1 | 3.68
CCOC(=O)c1ccc(NC(=O)CCSCCc2ccccn2)cc1 | 0.82
O=C(NNc1ccc([N+](=O)[O-])cc1)C1CC2CCCC(C1)C2=O (configuration not stated) | 4.15
Cc1ccc(CCC(=O)Nc2ccc([N+](=O)[O-])cc2)o1 | 2.46
CC(NC(=O)c1cccc(F)c1)C1CC2CCC1C2 (configuration not stated) | -1.67
O=C(N/N=C/C=C/c1ccccc1)c1cccs1 | 2.93
O=C(Nc1cccnc1)c1cc(Cl)ccc1Cl | 2.63
Cn1c(-c2cccc([N+](=O)[O-])c2)cnc1NCc1cccc(F)c1 | -0.03
O=C1OC(/C=C/c2ccccc2)=NC/1=C\c1cccnc1 | 8.72
Cc1ccccc1C1=N/C(=C/c2cccnc2)C(=O)O1 | -9.98
Cc1cc(OCCCn2ccnc2)ccc1C(C)C | 8.68
O=C(COc1ccc2ccccc2c1Br)N1CCCC1 | 11.9
O=S(=O)(c1ccc(Cl)c2ccccc12)N1CCCC1 | -2.3
Cc1ccc(C(=O)COC(=O)CCc2ccc(S(=O)(=O)N3CCCCC3)cc2)cc1 | -2.89
CCOC(=O)C1CCCN(Cc2nc(Cc3ccccc3Cl)no2)C1 (configuration not stated) | -3.11
O=C(COc1c(Br)cc(Br)c2cccnc12)N1CCCCC1 | 1.93
COc1cc(NC(=O)N2CCOCC2)cc(OC)c1 | 2.67
Cc1cc(C)nc(SC2CC(=O)N(c3ccc(C)c(C)c3)C2=O)n1 (configuration not stated) | -0.48
CC(=O)Nc1ccc(NC(=O)[C@@H]2CCCC[C@@H]2C(=O)O)cc1 | 6.64
Cc1nc(C(=O)Nc2ccccc2)sc1C(=O)Nc1ccccc1 | -3.5
NC(=O)N/N=C\c1cc(Br)ccc1O | 1.43

SMILES | inhibition [%]
NC(N)=N/N=C/c1cc([N+](=O)[O-])ccc1O | -0.86
O=C1N=c2ccccc2=C1c1c(O)n(-c2cccc(F)c2)[nH]c1=O | 4.88
N/C(=N\OC(=O)c1cccc2ccccc12)c1cccnc1 | 11.1
O=C(Cc1c(F)cccc1Cl)Nc1ncc([N+](=O)[O-])s1 | 6.48
Cc1ccc(C(=O)O/N=C(\N)c2cccc([N+](=O)[O-])c2)cc1 | 8.71
N/C(=N\OC(=O)c1cccc(Br)c1)c1ccc([N+](=O)[O-])cc1 | -3.85
O=C(COc1ccccc1)Nc1ccc(F)cc1 | 8.73
CCCNC(=O)NC(=O)COc1ccc2oc3ccccc3c2c1 | 7.11
N#CC1=C(N)Oc2c(ccc3cccnc23)C1c1ccccc1 (configuration not stated) | 1.24
O=C(NCCc1cccc(Cl)c1)c1cc2ccccc2oc1=O | -3.15
COCCCC1CCN(Cc2nc(-c3ccccc3)no2)CC1 | -5.23
CC(C)(C)OC(=O)NCCC(=O)Oc1ccc2ccc(=O)oc2c1 | -10.2
O=C(NC(=S)Nc1ccc(F)cc1)C1CCCCC1 | 8.98
O=C(N/N=C/c1cccc([N+](=O)[O-])c1O)c1cccs1 | 10.5
O=C(O)c1ccccc1C(=O)NNc1ccc(Cl)cc1 | 9.18
O=C(O)c1ccccc1-c1ccccc1C(=O)Nc1nc2ccccc2s1 | 14
O=C(NCCN1C(=O)S/C(=C\c2ccccc2F)C1=O)C1CCN(S(=O)(=O)c2cccs2)CC1 | 4.18
O=S(=O)(Nc1ccc(O)c2ccccc12)c1ccc(F)cc1 | -0.46
O=c1cc(-c2ccccc2Cl)oc2c([N+](=O)[O-])c(O)cc(O)c12 | -1.85
Cc1ccc(-c2nnc(Cc3ccc([N+](=O)[O-])cc3)o2)cc1 | -1.75
CCC1CCC(c2nnc(-c3ccc([N+](=O)[O-])cc3)o2)CC1 (configuration not stated) | 10.4
Cc1nc(Cl)nc(N(C)c2ccccc2)c1[N+](=O)[O-] | 4.31
COc1ccc(Cc2nnc(SCc3ccc([N+](=O)[O-])cc3)o2)cc1 | 4.06
O=C1CCCCC1Sc1nnc(-c2ccc3c(c2)OCO3)o1 (configuration not stated) | -1.32
C(=C\c1ccccc1)/CSc1nc2ncccc2[nH]1 | 6.43
O=C(CCSc1ccccc1)N1CCCC1 | 3.77

SMILES | inhibition [%]
CCS(=O)(=O)c1ncc(Cl)c(C(=O)Nc2ccc(S(=O)(=O)N3CCC(C)CC3)cc2)n1 | -3.77
CCCC(O)(CCC)C(=O)NNc1ccc(C)cc1 | 10.7
COc1ccc(CNC(=O)COC(=O)C2CC3C=CC2C3)cc1 (configuration not stated) | 4.96
CCCCNC(=O)Cc1ccc(C)cc1 | -4.22
CC(C)CSc1nnc2c3ccccc3n(C)c2n1 | 1.04
O=C(c1cc2ccccc2o1)c1nc2c(n1O)CCCCC2 | 5.04
O=C(Nc1ccccc1)c1ccc(Br)o1 | 12.3
CCCOC(=O)c1ccc(NC(=O)Cc2cccs2)cc1 | 14
CCCCOC(=O)c1ccc(NC(=O)C2CCCO2)cc1 (configuration not stated) | 20.4
CCCOC(=O)c1ccc(NC(=O)C2C3C=CC(O3)C2C(=O)O)cc1 (configuration not stated) | 3.84
CC1CCN(S(=O)(=O)c2cccc(C(=O)Oc3ccc([N+](=O)[O-])cc3)c2)CC1 | -2.52
C=CCN(CC=C)C(=O)Cc1ccc(F)cc1 | -3.08
O=C(CCNc1cccc(F)c1)c1cccc([N+](=O)[O-])c1 | -0.17
Nc1ccccc1C(=O)NNC1=C(C(=O)C(F)(F)F)CCC1 | -1.02
COc1ccc(C)c2sc(NC(=O)CCS(=O)(=O)c3ccccc3)nc12 | 4.31
Cc1ccc(-c2nnc(-c3cccs3)o2)cc1 | 0.17
O=C(NC1CCCC1)c1cc(-c2cccs2)on1 | 1.34
CN1C(=O)CC(N2CCC(c3nc4ccccc4s3)CC2)C1=O (configuration not stated) | -6.77
CSc1ccc(COC(=O)CCS(=O)(=O)c2ccc(C)cc2)cc1 | 6.07
COc1ccc(OCCOC(=O)CCS(=O)(=O)c2ccc(C)cc2)cc1 | 0.82
O=C(CCS(=O)(=O)c1ccc(Cl)cc1)Oc1ccc2c(c1)OCO2 | 2.49
O=C(COc1ccc(F)cc1)Nc1ccc2c(c1)OCCO2 | 25.3
Cc1ccc(NC(=O)CC2SC3=NCCCN3C2=O)c(C)c1 (configuration not stated) | 4.67
CC(C)c1ccc(C2=C(O)c3ccccc3C(=O)C2=O)cc1 | -2.49
CC(CN1CCOCC1)OC(=O)c1ccc2c(c1)OCCO2 (configuration not stated) | 0.51
NCCCN1CCOCC1 | -1.85

SMILES | inhibition [%]
CCOC(=O)Nc1ccc2c(c1)N(C(=O)CCN1CCOCC1)c1ccccc1S2=O (configuration not stated) | 2.63
CC1CCCN(CCSc2ccc(Cl)cc2)C1 (configuration not stated) | 12.8
Cc1ccc(C(=O)CCC2CCCC2=O)cc1 (configuration not stated) | -3.32
Clc1ccc(SCCCCN2CCNCC2)cc1 | 4.18
CCOC(=O)C1CCN(CCCSc2ccc(Cl)cc2)CC1 | -0.24
O=Cc1ccc(-c2ccc(Cl)cc2Cl)[nH]1 | 22.4
O=C(CCCSc1nc2ccccc2s1)NCc1ccco1 | -2.55
Fc1ccc(COc2ccc(-c3nnco3)cc2)cc1 | 0.98
COC(=O)CCSCc1cn2cc(Cl)ccc2n1 | -0.87
Cc1cc2n(n1)SC(Nc1ccccc1)N2 (configuration not stated) | 3.35
CC(C)n1c(=S)[nH]c2ccccc2c1=O | 3.34
CC(C)(C)NCc1cc(Br)ccc1OC1CCCC1 | 4.3
COc1ccc(-n2c3c(cc(C(=O)NNc4ccccc4)c2=O)C(=O)CC(C)(C)C3)cc1 | -1.68
Clc1ccccc1OCc1nnc(-c2ccccc2)o1 | 4.87
c1ccc(Cc2nnc(-c3ccccc3)o2)cc1 | 2.02
O=C1NC(=S)S/C1=C\c1ccc(SCc2ccco2)o1 | -0.39
COc1ccc(OCCCC(=O)Nc2ccc(N3CCOCC3)cc2)cc1 | -1.48
CN(CC(=O)Nc1ccc(Cl)cc1)C1CCCCC1 | -1.09
Cc1ccc(C(=O)C=CNNC(=O)c2ccccc2)cc1 | 10.6
O=C(C1CCN(C2CC(=O)N(Cc3ccccc3)C2=O)CC1)N1CCCCCC1 (configuration not stated) | -5.07
CC(C)CN(Cc1c(O)ccc2ccccc12)CC(C)C | 5.53
CCOc1ccc(NC(=O)CCNC(=O)c2ccc(Br)cc2)cc1 | 11.1
O=C(NCCSc1ccccc1)c1ccc(Br)cc1 | -3.27
COc1ccc(C(=O)C=CNNC(=O)c2ccc(Cl)cc2)cc1 | 1.86
COc1ccccc1CCNC(=O)c1ccc(C)o1 | 3.56
O=C(Oc1cccc2cccnc12)c1cccc(-n2cnnn2)c1 | -0.76

SMILES | inhibition [%]
Cc1ccc(C2=N/C(=C\c3cccnc3)C(=O)O2)cc1 | -1.93
Cc1cccc(C2=N/C(=C\c3cccnc3)C(=O)O2)c1 | 0.69
CN(CCCCOc1ccc(F)cc1)Cc1ccccc1 | -6.23
CN(CCOCCOc1ccc(F)cc1)Cc1ccccc1 | -0.16
O=C1CC(N2CCN(c3ccccc3)CC2)C(=O)N1CCc1ccccc1 (configuration not stated) | 3.41
O=C(COc1ccccc1)NC1CCCCC1 | 4.93
CC(NC(=O)COc1ccccc1F)C1CC2CCC1C2 (configuration not stated) | 10.3
O=C(NCCC1=CCCCC1)c1coc(=O)c(Br)c1 | -8.02
COc1cc(/C=N/Nc2cccc3cccnc23)cc(OC)c1O | 0.63
COc1ccc(OCC(=O)Nc2ccc(N3CCN(C(=O)c4ccco4)CC3)cc2)cc1 | 2.2
COc1ccc(N2CCN(CC(=O)NC(=O)NC(C)(C)C)CC2)cc1 | -7.18
CN(C)Cc1ccccc1Sc1ccc(Br)cc1 | 4.09
CC1CCCN(CCCOc2ccc([N+](=O)[O-])cc2)C1 (configuration not stated) | -7.03
O=C1c2ccccc2C(=O)N1CCOc1ccc(F)cc1 | -6.11
COc1ccccc1N=Cc1nc(-c2ccccc2)oc1OC(C)=O | 9.47
COc1ccc(N=Cc2nc(-c3ccccc3)oc2OC(C)=O)cc1 | 9.7
CC1(C)CC(=O)C2=C(C1)OC(N)=C([N+](=O)[O-])C2c1ccc(C#N)s1 (configuration not stated) | 25.2
C/C(=N\NC(=O)COc1cccc(C)c1)c1ccc2ccccc2c1O | 5.19
Cc1ccc(N2C(=O)CC(Sc3nccc(C)n3)C2=O)cc1 (configuration not stated) | 3.55
O=C(CCC1CCCC1)NCc1ccccn1 | -3.52
COc1cccc(CC2(CO)CCCN(Cc3sc(N4CCCC4)nc3Cl)C2)c1 (configuration not stated) | 0.34
COc1cccc(C(=O)C2CCCN(CC3=Cc4cc(OC)ccc4OC3)C2)c1 (configuration not stated) | 9.31
CCOC(=O)N1CCC(NC(=O)C2CCN(c3nc(-c4ccc(OC)cc4)no3)CC2)CC1 | -1.07
